# An excerpt weighted towards active compounds, which were near 2.4% of everything screened.
# RTF Ca sens act – cardiac RTF calcium sensitivity activators, primary screen, biochemical, IANBD-TnC fluorescence, EC20 calcium. activation, % at 7.2 µM. 340,000 tested, 0.24% active. Troponin I, cardiac muscle (Homo sapiens) + Troponin T, cardiac muscle (Homo sapiens) + …. IANBD-labeled TnC RTF fluorescence at EC20 calcium; 0% EC20 calcium, 100% full calcium;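 active = activation above the mean over all tested compounds plus 3 SD, cut at about 30% in these data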;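 note: rise in fluorescence read as greater calcium sensitivity of cardiac thin filaments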
# ANO1 block – TMEM16A chloride channel inhibitors, primary screen, cell-based, HTS | Anoctamin-1 (Mus musculus), Q8BHY3 | HEK293 TMEM16A/YFP iodide influx fluorescence, ionomycin | normalized B-score (activity score, 25-100; higher = stronger inhibition) at 10 µM | 310,000 tested, 1.2% active;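 active = ratio plate-corrected score three or more library SD toward inhibition, starting fluorescence score within five deviations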;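 note: score derived from kinetic fluorescence span divided by baseline fluorescence per well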
# Target sequence (Q8BHY3 whole entry, looked up): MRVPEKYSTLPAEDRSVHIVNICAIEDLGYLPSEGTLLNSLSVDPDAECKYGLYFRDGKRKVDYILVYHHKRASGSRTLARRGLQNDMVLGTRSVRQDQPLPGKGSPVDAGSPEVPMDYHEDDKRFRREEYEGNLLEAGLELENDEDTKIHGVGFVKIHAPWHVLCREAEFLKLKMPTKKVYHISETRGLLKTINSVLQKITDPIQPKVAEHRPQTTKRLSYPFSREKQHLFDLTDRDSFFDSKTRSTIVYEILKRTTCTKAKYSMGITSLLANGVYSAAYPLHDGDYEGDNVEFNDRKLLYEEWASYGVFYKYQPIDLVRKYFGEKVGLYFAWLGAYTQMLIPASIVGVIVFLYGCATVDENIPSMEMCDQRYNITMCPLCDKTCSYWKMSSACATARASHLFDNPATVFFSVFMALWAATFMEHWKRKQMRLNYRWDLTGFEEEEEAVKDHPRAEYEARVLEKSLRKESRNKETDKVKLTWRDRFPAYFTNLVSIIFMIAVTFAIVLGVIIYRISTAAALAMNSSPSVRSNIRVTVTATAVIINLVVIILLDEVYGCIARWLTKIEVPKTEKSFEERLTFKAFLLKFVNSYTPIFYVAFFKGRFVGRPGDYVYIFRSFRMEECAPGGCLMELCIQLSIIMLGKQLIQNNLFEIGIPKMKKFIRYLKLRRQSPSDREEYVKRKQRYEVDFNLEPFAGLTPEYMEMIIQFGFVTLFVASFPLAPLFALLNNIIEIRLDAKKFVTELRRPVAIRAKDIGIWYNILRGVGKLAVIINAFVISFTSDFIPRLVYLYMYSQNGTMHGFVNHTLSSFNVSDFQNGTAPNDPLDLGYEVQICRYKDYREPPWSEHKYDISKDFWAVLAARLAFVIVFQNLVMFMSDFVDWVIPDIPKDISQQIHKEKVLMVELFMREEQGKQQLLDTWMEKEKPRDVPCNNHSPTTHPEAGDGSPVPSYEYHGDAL
# CRFBP-R2 block – antagonists of CRF-BP/CRF-R2 complex, primary screen, cell-based, HEK293, calcium dye fluorescence, uHTS; CRF-induced calcium fluorescence; inhibition, % at 11.8 µM; 350,000 tested, 0.59% active;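 active = inhibition of the ligand-induced calcium signal above about 50% at the single tested concentration, limit read from the data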
# RTF Ca sens inh – cardiac RTF calcium sensitivity inhibitors, primary screen, biochemical, IANBD-TnC fluorescence, EC70 calcium. 340,000 tested, 0.12% active. inhibition, % at 7.15 µM. Troponin I, cardiac muscle (Homo sapiens) + Troponin T, cardiac muscle (Homo sapiens) + …. IANBD-labeled cardiac RTF, Ca2+ fluorescence;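 active = inhibition above the mean inhibition of all tested compounds plus 3 SD, cut at about 17% in these data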;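 note: assay run at fixed EC70 calcium of 1.6 mM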
# ANO1 activ – TMEM16A chloride channel activators or potentiators, primary screen, cell-based, HTS | Anoctamin-1 (Mus musculus), Q8BHY3 | HEK293 TMEM16A/YFP-H148Q/I152L, iodide quench fluorescence; stronger effect = lower value | B-score at 10 µM | 340,000 tested, 0.3% active;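 active = fluorescence-ratio B-score plate-corrected deviation score at least 3 library SD below zero, with starting fluorescence score within 5 deviations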;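 note: channel opened by trigger with iodide after compound preincubation; score built on the fluorescence ratio of max minus min over baseline; more negative score means more quench and so TMEM16A activation or potentiation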
# CRFR2-BP ag – agonists of CRF-BP/CRF-R2 complex, primary screen, cell-based, HEK293, calcium dye fluorescence, uHTS | calcium dye fluorescence (FLIPR); percent of saturating CRF peptide response | activation, % at 13.2 µM | 350,000 tested, 0.46% active | AID 588473, 2011;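 active = activation of at least 50%, plus an integration ratio under a set limit after plate pattern correction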
# Numbers stand for hits; n = inactive; x = not tested or not shown; + = active, no number.
SMILES,RTF Ca sens act,ANO1 block,CRFBP-R2 block,RTF Ca sens inh,ANO1 activ,CRFR2-BP ag
COc1cccc(C(C(=O)NC(C)(C)C)N(CC(C)C)C(=O)CCC(=O)Nc2cc(C)on2)c1OC (stereo not drawn),n,n,n,n,n,n
Cc1cc(NC(=O)C(C)C)ncc1NC(=O)CCc1ccccc1,n,n,n,n,n,141
COc1ccccc1CNC(=O)C1=CCN(S(=O)(=O)c2ccc(C)cc2)CC1,n,n,n,n,n,n
Cn1c(=O)oc2cc(S(=O)(=O)NCCC(=O)NCc3ccc(F)cc3)ccc21,n,n,99,n,n,n
CC(=O)Oc1ccc(-c2nc(-c3cccnc3)no2)cc1,n,n,n,n,-15,n
COc1cc(/C=C2\SC(c3ccc(C)cc3)=NC2=O)ccc1O,n,n,n,n,n,50
CCN(CC)c1ccc(/C=c2/sc3nnc(-c4ccccc4C)n3c2=O)cc1,43,n,n,n,n,133
CC(C)N1CCc2c(sc(NC(=O)c3nc4ccccc4s3)c2C(N)=O)C1,n,n,n,n,n,n
COc1cc(/C=C(\C#N)c2nc3ccccc3s2)cc([N+](=O)[O-])c1O,n,x,61,n,-16,n
O=C(NCCc1ccc(F)cc1)c1cccc2c1C(=O)c1ccc(N3CCC(Cc4ccccc4)CC3)cc1S2(=O)=O,117,x,n,n,n,174
N#CC1(C#N)C(c2ccccc2)OC23CCCCC2C1(C#N)C(=N)O3 (stereo not drawn),30,n,n,n,n,n
CCOC(=O)N1CCN(S(=O)(=O)N2CCCC(C(=O)NCCCN3CCCCC3CC)C2)CC1 (stereo not drawn),n,n,n,n,n,n
CCCc1cc(O)c2c(C)cc(=O)oc2c1,n,n,n,n,n,n
CC(C)n1nnnc1-c1cc(Cl)cc(Cl)c1,n,n,n,n,n,n
COC(=O)c1ccc(Sc2ccc(Cl)cc2)c(N)c1,n,n,73,n,n,n
O=C(Nc1ccc(F)cc1)c1cccc(N2C(=O)C3C4C=CC(C5CC45)C3C2=O)c1 (stereo not drawn),n,n,n,n,n,n
O=[N+]([O-])c1cc(/C=N\O)ccc1Oc1ccc(F)cc1,n,n,78.9,n,n,n
Nc1ccc(-c2c3ccc(=O)cc-3oc3cc(O)ccc23)c(C(=O)O)c1,+,x,n,n,n,232
O=C(C[n+]1ccccc1)N/N=C/c1ccccc1C(F)(F)F,n,n,n,n,n,n
C=C(C)C(=O)OCC(O)COc1ccc(C(C)(C)c2ccc(OCC(O)COC(=O)C(=C)C)cc2)cc1 (stereo not drawn),n,100,n,n,n,n
O=C(O)c1ccc(-c2nc(-c3ccccc3Cl)cs2)cc1,n,n,n,n,n,n
O=C(O)c1ccc2nc(-c3ccccc3)c(-c3ccccc3)nc2c1,n,n,n,n,n,n
CN1CCC2(CC1)Nc1nc(SCc3ccc(Cl)cc3)nn1C1=C2CN(C)CC1,n,n,86,n,n,n
CCN1CCc2c(sc(NC(=O)c3ccc(S(=O)(=O)N(C)c4ccccc4)cc3)c2C(=O)NC)C1,52,n,n,n,n,162
CC(C)C[C@H]1CN=C(Nc2ccccc2)N1CCc1cccc(F)c1,n,x,n,n,-5.2,125
SMILES,RTF Ca sens act,ANO1 block,CRFBP-R2 block,RTF Ca sens inh,ANO1 activ,CRFR2-BP ag
CC(=O)N1CCc2cc(S(=O)(=O)Nc3ccc(C)cc3)ccc21,n,n,n,n,n,n
O=C(NCc1cccc(F)c1)c1cccc2c1C(=O)c1ccc(N3CCCC3)cc1S2(=O)=O,76,x,n,n,n,91
O=C(Nc1cccc(S(=O)(=O)N2CCOCC2)c1)c1ccc(Cl)c([N+](=O)[O-])c1,n,n,n,n,n,n
C[C@H]1CN([C@@H](C)CO)C(=O)Cc2cc(NS(C)(=O)=O)ccc2O[C@@H]1CN(C)Cc1ccc(Cl)c(Cl)c1,n,x,55,n,n,n
COc1ccc(OC)c(CCNC(=O)CCCc2nnc3n(C)c(=O)c4sccc4n23)c1,n,n,n,n,n,n
Cc1ccc(OC(C)C(=O)N2CCc3ccccc32)c([N+](=O)[O-])n1 (stereo not drawn),x,x,n,x,x,n
O=C(NCc1ccc(OC(F)(F)F)cc1)c1cccc2c1C(=O)c1ccc(N3CCCC3)cc1S2(=O)=O,n,x,n,n,n,102
CCCN1C(=O)c2cccc3c(N4CCCCC4)ccc(c23)C1=O,74.8,n,n,n,n,206.5
COc1ccccc1N/C(=N/S(=O)(=O)c1ccc(C)cc1)c1ccc(Cl)cc1,n,n,n,n,n,n
COc1ccc(OCC(=O)N(Cc2ccco2)C2CCS(=O)(=O)C2)cc1 (stereo not drawn),x,n,n,x,n,n
CSc1ncccc1C(=O)NC1CC(C)(C)Cc2c1cnn2-c1ccccc1C (stereo not drawn),n,n,n,n,n,n
COc1ccc(CNC(=O)CN(Cc2ccccc2)C(=O)CCC(=O)Nc2ccccn2)cc1,n,n,n,n,n,n
O=c1c(/C=N/OCc2ccc(Cl)cc2Cl)c[nH]n1-c1cccc(Cl)n1,n,25,n,n,n,n
O=C(Nc1ccc(NC(=O)c2cccc([N+](=O)[O-])c2)cc1)c1cccc([N+](=O)[O-])c1,n,n,n,n,n,n
CCCCNc1c(-c2ccc(OC)c(SC3CCCCC3)c2)nc2cnccn12,n,n,n,n,n,n
CC(C)(C)C(=O)NC(=S)NNC(=O)C(c1ccccc1)c1ccccc1,n,100,n,n,n,191.6
Cc1cc(N2CCN(C)CC2)nc2ccc(NC(=O)CCC(=O)NCCCOC(C)C)cc12,n,n,51.1,n,n,n
COc1cccc(/C=C2\Oc3cc(OCC(=O)N4CCCC4)ccc3C2=O)c1OC,n,n,n,n,-37.7,n
CC(C)[C@H](NC(=O)OC(C)(C)C)C(=O)N/N=C/c1ccc2nccnc2c1,n,n,92,n,n,n
CC1(C)CCN2CCC(C)(C)c3c(O)ccc1c32,85,n,n,n,n,118
CC[C@H](C)[C@@H](C(=O)NCCCCCCCCCCC(=O)N1CCN(C(=O)OC(C)(C)C)CC1)n1cc(CCCCN=C(NC(=O)OC(C)(C)C)NC(=O)OC(C)(C)C)nn1,x,n,x,x,x,x
COc1ccc(-c2csc(/C(C#N)=C\c3ccc(O)c([N+](=O)[O-])c3)n2)cc1OC,n,100,n,n,n,n
O=C(CN1C(=O)NC2(CCCc3ccccc32)C1=O)c1ccc(Br)cc1 (stereo not drawn),n,n,n,n,n,n

# Screens (PubChem)
